Consider 42 compounds from ChEMBL document CHEMBL4888484, “Replenishing the malaria drug discovery pipeline: Screening and hit evaluation of the MMV Hit Generation Library 1 (HGL1) against asexual blood stage Plasmodium falciparum ,using a nano luciferase reporter read-out” (2022).

The campaign covered roughly 150,000 compounds. About 540 (0.36%) showed an effect of 50% or more. The sample holds strong results, similar compounds and a random draw of the others, so the mix is not that of the screen.

For this assay, the system named is Plasmodium falciparum. The assay is described as follows: Primary screen in NF54 nanoGlo assay, in single point, at 2uM, 72h; a lower Z score goes with more inhibition. It is filed as functional, Erythrocyte. The following applies: timepoint 72 hour.
For the compound `CCN(C)C1(CNC(=O)c2ccc(-c3cnccn3)cc2)CCCC1`, the “% Inhibition” value is on record as -14% and the Z score is reported as 2.04.
In the same order, the values of `Cc1nn(C2CCCC2)c2nc(-c3cc(CN(C)C)cs3)[nH]c12` are 69% and -9.28.
For the compound `Cc1ccc(OCC(=O)Nc2noc(-c3ccc(F)cc3)n2)cc1`, the “% Inhibition” value is given as -8% and the Z score worked out at 1.23.
The corresponding values for `COc1cc(-c2ccc(C(=O)N3CCC[C@H](O)C3)cc2)nc(OC)n1` are 2% and -0.43.
In the same order, the values of `N#C[C@H]1C(=O)c2ccccc2N(Cc2ccccc2)C1=O` are -5% and 0.84.
Regarding `Cc1n[nH]c(=O)c2c1cnn2-c1ccccc1`, the “% Inhibition” value is listed as 21% and the Z score worked out at -2.61.
Consider `Oc1ccccc1C1=NN[C@@](O)(C(F)(F)C(F)F)C1`, for which the “% Inhibition” value is listed as -6% and the Z score is on record as 0.8.
Regarding `Cc1cc(N(C)C)ccc1NC(=O)CCN1C(=O)c2ccccc2N2C(=O)CC[C@]12C`, the “% Inhibition” value is 2% and the Z score was -0.43.
In the same order, the values of `c1ccc2c(-c3cc4c(c(O[C@H]5CCOC5)c3)OCCNC4)csc2c1` are -8% and 1.61.
In the same order, the values of `C[C@H](NC(=O)c1ccccc1)C(=O)NCC1(N2CCOCC2)CCCCC1` are -4% and 0.39.
`c1ccc2c(c1)CCCC2N1CCCC(Cn2cncn2)C1` (centres undefined): the “% Inhibition” value turned out to be -9% and the Z score is given as 1.31.
Turning to `COc1ccc(OC)c(CNc2cc[nH]n2)c1`, the “% Inhibition” value is recorded as -5% and the Z score is reported as 0.8.
The corresponding values for `O=C(Cn1cc2c(n1)CCCCCC2)NCCc1ccc(Cl)cc1` are 6% and -0.96.
As to `O=C(c1csnn1)N1CCc2[nH]nc(-c3ccccc3F)c2C1`, the “% Inhibition” value is given as -7% and the Z score is reported as 1.02.
Take `COc1ccc(-c2nn(-c3ccccc3C)cc2CN(C)Cc2nccn2C)cc1F`: the “% Inhibition” value was -8% and the Z score was 1.05.
In the same order, the values of `C=CCOC1CCN(C(=O)CCN2CCOC2=O)CC1` are -4% and 0.57.
In the same order, the values of `CC(C)(C)C1CCC(O)(CNC(=O)NC2CCC(O)CC2)CC1` (centres undefined) are 0% and -0.1.
Consider `CN1C(=O)c2ccccc2O[C@H]2CN(Cc3cc(-c4ccccc4)no3)C[C@H]21`, for which the “% Inhibition” value is recorded as 4% and the Z score was found to be -0.65.
As for `COc1ccc(-c2cc3n(n2)C[C@@](C)(C(=O)NCc2ccccc2OC)N(c2cc(C)cc(C)c2)C3=O)cc1`, the “% Inhibition” value is 9% and the Z score was -1.43.
`O=C(NCc1ccc(F)cc1)C1[C@@H]2C=C[C@@]3(CN(Cc4ccccc4Cl)C(=O)[C@H]13)O2` (some centres undefined): the “% Inhibition” value was found to be -9% and the Z score was 1.29.
In the case of `O=C(Cn1ccc([C@H]2CCCNC2)n1)NCc1c(F)cccc1Cl`, the “% Inhibition” value is on record as 0% and the Z score is -0.03.
In the same order, the values of `O=C(CC1CCCCC1)NCC1CCN(c2cc(-c3cccnc3)n[nH]2)CC1` are -17% and 1.71.
The corresponding values for `CC(C)Nc1nc2nonc2n2cnnc12` are 77% and -8.71.
The corresponding values for `Cc1cc(C(=O)Cn2cc(Cl)c(=O)[nH]c2=O)c(Cl)cc1F` are -1% and 0.1.
`Cc1[nH]c2ncnc(NC(=O)c3cccc(-n4ccnn4)c3)c2c1C`: the “% Inhibition” value came out at 65% and the Z score was -1.3.
Turning to `CCCN1CCN(CCCNC(=O)c2cc3cc(S(=O)(=O)N(C)C)ccc3n2CC)CC1`, the “% Inhibition” value is -15% and the Z score is given as 2.13.
In the case of `CC(NCC1CS(=O)(=O)c2ccccc21)[C@@H]1C[C@H]1C1CC1` (some centres undefined), the “% Inhibition” value was -3% and the Z score is recorded as 0.41.
Turning to `Cc1[nH]c(CN2CCC[C@H](c3ncc[nH]3)C2)cc1C#N`, the “% Inhibition” value is given as -1% and the Z score came to 0.23.
In the case of `C=CCn1ncc(-c2cn([C@@H](CC)c3cc(C)ccn3)nn2)c1C`, the “% Inhibition” value is 10% and the Z score is -1.39.
The corresponding values for `CC(C)[C@H]1CN(C)CCN1Cc1ccc2cc(O)ccc2c1` are -17% and 2.23.
As to `CCNC(=O)N1CC[C@H](Oc2ccc3ccccc3n2)C1`, the “% Inhibition” value came to 57% and the Z score is on record as -3.
As for `O=C(Nc1onc2c1CCC2)c1cccc2ccccc12`, the “% Inhibition” value is given as 20% and the Z score is recorded as -2.27.
The corresponding values for `CC1CC(C(=O)NCC2CCCCC2)c2ccccc2N1` (centres undefined) are 3% and -0.43.
In the same order, the values of `O[C@H]1CCN(Cc2cccc(OCCCCN3CCOCC3)c2)C[C@@H]1O` are 4% and -0.63.
Take `CC1(C)CC(C)(C)c2ccccc2CN1`: the “% Inhibition” value came to 3% and the Z score is on record as -0.41.
In the same order, the values of `C#CCOCC(O)CN(Cc1c(-c2ccccc2)noc1N1CCC(C)CC1)CC1CCCO1` (centres undefined) are 59% and 1.43.
The corresponding values for `OCCN(CCO)c1ccc(C(c2ccccc2Cl)c2ccc(N(CCO)CCO)cc2Cl)c(Cl)c1` are -9% and 1.44.
`FC(F)(F)c1ccc(N2CCC(n3ccnn3)CC2)nn1`: the “% Inhibition” value is 0% and the Z score is -0.04.
The corresponding values for `CN(C)CC(O)COc1ccc(S(=O)(=O)c2ccc(OCC(O)CN(C)C)c(Cl)c2)cc1Cl` (centres undefined) are 54% and -6.62.
In the same order, the values of `CC1CCCN(C(C)CNC(=O)CCNC(=O)C2CC2C)C1` (centres undefined) are -5% and 0.79.
As to `COc1ccc(-c2cc(C(=O)N[C@H]3CCN(c4ccc(=O)n(C)n4)C3)c(C)n2C)cc1`, the “% Inhibition” value was determined as 67% and the Z score is -11.23.
Consider `NC(=O)c1ccccc1NC(=O)C1CCN(c2cc(C3CC3)ncn2)CC1`, for which the “% Inhibition” value came out at 57% and the Z score is -10.93.

The % Inhibition is the drop in the measured response relative to a control, in per cent.
